Test results from PubChem BioAssay AID1159580 (chemical genetic matrix, 2015).
Several values for one entry are separate records, joined by “and”; a condition that tells them apart may be missing. Identical values can stand only once. Screen size: about 5,500 compounds; about 2,000 (36%) were called active. Roughly 18% stayed inconclusive and do not appear here. Rule as the data show it: active = normalized growth mostly below about 0.91 (no sharp cut-off); inconclusive = no clear call, values can overlap the other calls; inactive = mostly above about 0.92. The list shows a part of the results.

Assay: chemical genetic growth profiling, strain panel (AID 1159580);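 also: tested at 20 µM; growth read once vehicle control cultures reached saturation at 30 °C; 1 = growth at the plate median or of vehicle wells; lower values mean less growth of the strain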
Conditions: S. cerevisiae deletion strains, growth OD

Measured: normalized growth

O=c1[nH]cnc2c1ncn2C1O[C@H](CO)[C@@H](O)[C@H]1O (stereo partly drawn)
inactive: locus YAL013W, strain DEP1, active compounds read low 1.01 | locus YAL021C, strain ccr4, active compounds read low 0.989 | locus YAL026C, strain drs2, active compounds read low 1 | locus YAL030W, strain snc1, active compounds read low 0.989 | locus YBL061C, strain skt5, active compounds read low 0.995 | locus YBR009C, strain hhf1, active compounds read low 1.02 | locus YBR021W, strain FUR4, active compounds read low 1 | locus YBR023C, strain chs3, active compounds read low 0.998 | locus YBR171W, strain sec66, active compounds read low 0.978 | locus YBR229C, strain ROT2, active compounds read low 1 | locus YBR231C, strain swc5, active compounds read low 0.974 | locus YBR279W, strain paf1, active compounds read low 0.986 | locus YCL011C, strain gbp2, active compounds read low 1 | locus YCL016C, strain dcc1, active compounds read low 1 | locus YCL029C, strain bik1, active compounds read low 1.03 | locus YCL069W, strain vba3, active compounds read low 0.995 | locus YCR088W, strain abp1, active compounds read low 0.981 | locus YDL005C, strain med2, active compounds read low 0.987 | locus YDL035C, strain GPR1, active compounds read low 1.01 | locus YDL040C, strain nat1, active compounds read low 0.986 | locus YDL074C, strain BRE1, active compounds read low 1.01 | locus YDL101C, strain DUN1, active compounds read low 1.01 | locus YDL134C, strain PPH21, active compounds read low 1 | locus YDL185W, strain tfp1, active compounds read low 1.04 | locus YDL192W, strain arf1, active compounds read low 1.05 | locus YDR001C, strain nth1, active compounds read low 0.986 | locus YDR069C, strain doa4, active compounds read low 0.975 | locus YDR101C, strain arx1, active compounds read low 1.05 | locus YDR137W, strain rgp1, active compounds read low 1.01 | locus YDR159W, strain sac3, active compounds read low 0.968 | locus YDR162C, strain NBP2, active compounds read low 1.01 | locus YDR195W, strain ref2 0.958 | locus YDR297W, strain sur2, active compounds read low 0.993 | locus YDR318W, strain mcm21, active compounds read low 1.01 | locus YDR334W, strain swr1, active compounds read low 0.974 | locus YDR335W, strain msn5, active compounds read low 0.997 | locus YDR388W, active compounds read low 1.03 | locus YDR392W, strain spt3, active compounds read low 0.907 | locus YDR502C, strain sam2, active compounds read low 1.02 | locus YEL003W, strain gim4, active compounds read low 0.991 | locus YEL037C, strain rad23, active compounds read low 0.987 | locus YEL061C, strain CIN8 (second series), active compounds read low 0.989 | locus YEL061C, strain CIN8, active compounds read low 1 | locus YER015W, strain faa2, active compounds read low 0.982 | locus YER016W, strain bim1, active compounds read low 0.989 | locus YER110C, active compounds read low 1.03 | locus YER111C, strain swi4, active compounds read low 0.996 | locus YER155C, strain BEM2 (second series), active compounds read low 0.939 | locus YER155C, strain BEM2, active compounds read low 1.01 | locus YER167W, strain BCK2, active compounds read low 1 | locus YFR010W, strain ubp6, active compounds read low 0.983 | locus YGL078C, strain dbp3, active compounds read low 1.02 | locus YGL086W, strain mad1, active compounds read low 1.01 | locus YGL167C, strain pmr1, active compounds read low 0.978 | locus YGL173C, strain kem1, active compounds read low 0.988 | locus YGL227W, strain vid30, active compounds read low 0.98 | locus YGL240W, strain doc1, active compounds read low 1 | locus YGL248W, strain PDE1, active compounds read low 1.01 | locus YGL253W, strain hxk2, active compounds read low 0.988 | locus YGR135W, strain pre9, active compounds read low 0.998 | locus YGR252W, strain gcn5, active compounds read low 0.981 | locus YHR013C, strain ard1, active compounds read low 0.969 | locus YHR027C, strain rpn1, active compounds read low 0.997 | locus YHR030C, strain SLT2, active compounds read low 1 and 0.966 | locus YHR079C, strain IRE1 (second series), active compounds read low 1.03 | locus YHR079C, strain IRE1, active compounds read low 0.978 | locus YHR094C, strain hxt1, active compounds read low 1.02 | locus YHR129C, strain ARP1, active compounds read low 1 | locus YHR142W, strain chs7, active compounds read low 1.02 | locus YHR200W, strain rpn10, active compounds read low 1.03 | locus YIL066C, strain RNR3, active compounds read low 1.01 | locus YIL073C, strain SPO22, active compounds read low 1.12 | locus YIL125W, strain kgd1, active compounds read low 1.02 | locus YIR030C, strain dcg1, active compounds read low 1.04 | locus YJL092W, strain hpr5, active compounds read low 0.998 | locus YJL095W, strain BCK1 (second series), active compounds read low 0.987 | locus YJL095W, strain BCK1, active compounds read low 1.02 and 0.981 | locus YJL115W, strain asf1, active compounds read low 0.987 | locus YJL129C, strain trk1, active compounds read low 0.994 | locus YJL134W, strain LCB3, active compounds read low 1 | locus YJL154C, strain vps35, active compounds read low 0.982 | locus YJL164C, strain tpk1, active compounds read low 1.02 | locus YJL166W, strain qcr8, active compounds read low 1.01 | locus YJL168C, strain set2, active compounds read low 1.01 | locus YJL187C, strain SWE1 (second series), active compounds read low 1 | locus YJL187C, strain SWE1, active compounds read low 0.991 | locus YJR043C, strain POL32, active compounds read low 1.01 | locus YJR066W, strain TOR1, active compounds read low 0.925
